2 compounds from PubChem BioAssay AID720606 (Broad Institute, 2013) can be followed below.

Results filed as inconclusive are left out. Activity calls are given as the source filed them.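 Rule for the calls: active = all three timepoint tests show falling viability with half-maximal potency at or below twice the top dose; inconclusive = timepoint tests disagree on the call; inactive = all timepoint tests inactive.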

A short description of the assay: cytotoxicity in LOX IMVI cells – cell-based, Alamar Blue fluorescence, 8/24/48 h, dry powder, HRAS target identification, dose response (AID 720606). The settings on record: LOX IMVI viability, 24 h; series mostly up to 35 µM. For orientation: Alamar Blue is a resazurin reagent that responds to reducing activity.

As for `CCC(=O)N(c1ccc(OC)c(Cl)c1)C(C(=O)NCCc1ccccc1)c1cccs1` (configuration not stated), the call was inactive.

Turning to `Cc1onc(C(=O)N2CCN(C(c3ccncc3)c3ccncc3)CC2)c1[N+](=O)[O-]`, the outcome was inactive.
